# Screening results as filed in PubChem.
# TDP1 cell noCPT – qHTS for Inhibitors of human tyrosyl-DNA phosphodiesterase 1 (TDP1): qHTS in cells in absence of CPT; DT40 Tdp1-/- hTDP1 cells, no CPT, ATP luminescence, 48 h; Potency, µM (doses to about 46.2 µM), without a hit: at the top dose activity change, negative = growth inhibition, most hits filed as inhibitors; 420,000 compounds, 15% hits; further: potency means the concentration at half of the fitted maximal effect; nearly all actives have a fitted effect of over 55% in size
#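 Compound effects on proliferation are scored in DT40 Tdp1-/-;hTDP1 cells in the absence of CPT. ATP levels (CellTiter-Glo luminescence) are recorded after a ≥48 hr, 37 °C incubation.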
# HT1080-NT tox – qHTS for induction of synthetic lethality in tumor cells producing 2HG: qHTS for the HT-1080-NT fibrosarcoma cell line. AID 686970, 2013. HT-1080-NT fibrosarcoma viability, CellTiter-Glo ATP luminescence, 48 h. Potency, µM (highest dose often 46.1 µM), inactives show at the top dose activity, negative = less viability, most hits filed as cytotoxic. 360,000 compounds, 1.6% hits;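 further: NT is the 2HG producing partner of a matched IDH1 knockdown line; potency means the concentration at half of the fitted maximal effect; 0% = DMSO-treated cells and -100% = media-only wells without cells; nearly all actives have a fitted effect of over 55% in size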
#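 750 cells/well, RPMI + 5% FBS; 2 h settle, compound pin-transfer, 48 h at 37 degrees C. CellTiter-Glo 10 min RT, luminescence. Normalized to DMSO and media-only wells.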
# DT40 TDP1 CPT – qHTS for Inhibitors of human tyrosyl-DNA phosphodiesterase 1 (TDP1): qHTS in cells in presence of CPT | chicken DT40 Tdp1-/-;hTDP1 cells + 20 nM CPT, ATP luminescence, 48 h | Potency, µM (top dose mostly 46.2 µM), inactives show at the top dose activity change, negative = growth inhibition, hits mostly inhibitors | 420,000 compounds, 12% hits | AID 686979, 2013; further: potency means the concentration at half of the fitted maximal effect; nearly all actives have a fitted effect of over 55% in size
#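 Cell growth measured by CellTiter-Glo luminescence after a minimum 48 h, 37 C compound exposure with 20 nM CPT in Tdp1-knockout DT40 cells stably expressing hTDP1, seeded 400/well; qHTS titration format.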
# IL1B secr inh – qHTS for Inhibitors of Inflammasome Signaling: IL-1-beta AlphaLISA Primary Screen; THP-1 LPS/ATP IL-1B secretion, AlphaLISA, 16 h; stronger effect = lower value; activity change, % at 57.5 µM; 360,000 compounds, 4.7% hits; in the data active means activity change below about -50%; inconclusive means mostly about -30% to -49%
#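 THP-1 cells pretreated 1 hr with compounds (up to 57.5 uM final), then stimulated with LPS (250 ng/mL final) plus ATP (1.25 mM final); secreted IL-1B measured by AlphaLISA after 16 hr, decreased signal indicating inhibition.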
# HT1080 IDH1KD tx – qHTS for induction of synthetic lethality in tumor cells producing 2HG: qHTS for the HT-1080-IDH1KD cell line. HT-1080 IDH1 knockdown viability, ATP luminescence, 48 h. Potency, µM (titrated, usually from 46.1 µM), for inactives: top-dose activity, negative = toxicity, actives largely listed as cytotoxic. 360,000 compounds, 2% hits;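 further: potency means the concentration at half of the fitted maximal effect; 0% = DMSO wells and -100% = cell-free medium wells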
#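 Using the IDH1-knockdown HT-1080 line run in the same batch and compound series as the NT line, viability after 48 h at 37 °C was determined by CellTiter-Glo luminescence and expressed as % activity.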
# Numbers without * were called inactive; ? = inconclusive; . = no result shown; [ ] = remark or other dose. Hits are enriched below; roughly 19% of the tested compounds scored in any of these assays. Unless noted, the call rests on the fitted dose curve; in most records, active means well fitted curve in the direction sought with a large enough effect; inconclusive means small, poorly fitted or top-dose-only effect, or another doubt; inactive means no such curve, though single readings can be large; an effect the other way counts as inactive or inconclusive. Unless noted, on the % scale 0 is the no-effect control and ±100 the full control effect.
SMILES,TDP1 cell noCPT,HT1080-NT tox,DT40 TDP1 CPT,IL1B secr inh,HT1080 IDH1KD tx
COc1cc(OC)c2c(=O)c(OC)c(-c3ccc(OC)c(OC)c3)oc2c1,?,-10%,?,?,-8%
O=C(Nc1ccc2nc(SCC(=O)N3CCCC3)sc2c1)c1ccccc1F,16µM*,.,16µM*,.,.
Cc1nc2ccccc2c(=O)n1NS(C)(=O)=O,0%,15%,10%,-3,13%
COc1cc(C(CC(=O)NCc2ccccc2Cl)N2Cc3ccccc3C2=O)cc(OC)c1OC (centres undefined),-22%,.,-8%,.,.
COc1ccc2sc(-c3ccccc3OC)c(-c3ccc(OCCN(C)C)cc3)c2c1,21µM*,?,16µM*,?,?
CC(C)CCCCCCCCCCCCC(=O)NCC(=O)NC1C(O)C(O)C(Nc2ncnc3nc[nH]c23)OC1C(O)CO (centres undefined),0.18µM*,?,0.15µM*,-100*,0.16µM*
NC(C(=O)O)[C@H](O)C(=O)O (some centres undefined),-28%,.,-5%,.,.
COc1ccc(CN2CCCC(C(=O)c3ccc4c(c3)OCO4)C2)c(F)c1 (centres undefined),?,-9%,-30%,3,-5%
CN1CCN(C(=O)c2cc3c(c(-c4cccc(-c5cc6ccccc6o5)c4)n2)[C@@H](CCO)N(S(=O)C(C)(C)C)C3)CC1 (some centres undefined),?,-26%,?,-21,-21%
CCc1nc2ccccc2n1CCCCOc1ccc(C)cc1,8.2µM*,.,?,.,.
CCc1ccc2c(c1)NC(c1ccc(C)cc1)=NC(c1cccs1)=N2,26µM*,.,?,.,.
CCCCn1c(/C=C/c2ccco2)nc2ccccc21,?,16%,18µM*,0,12%
O=C(C1CCCN(S(=O)(=O)c2cnc[nH]2)C1)N1CCN(c2ccc(Cl)cc2)CC1 (centres undefined),18µM*,-5%,13µM*,12,-2%
CCOC(=O)c1cc(C)n(Cc2cccc(OC)c2OC)c1C,?,-10%,?,-8,-19%
COc1cc(C(Nc2ccccn2)c2ccc3ccc(C)nc3c2O)cc(OC)c1O (centres undefined),3.3µM*,-29%,3.7µM*,-116*,15µM*
O=C(Nc1cccc(Cl)c1)c1ccc2c(=O)n3c(nc2c1)CCCCC3,?,?,23µM*,-74*,-12%
Cc1ccc(OCC(=O)N(Cc2ccco2)c2ccccn2)cc1,-5%,.,?,.,.
CN(C)c1ccc(-c2[nH][nH]c(=O)c2NC(=O)c2ccc3ccccc3n2)cc1,?,?,?,3,?
COC(=O)C(CC(C)C)NC(=O)C(N)Cc1ccccc1 (centres undefined),0%,12%,-19%,-18,1%
NC(=O)COc1ccccc1/C=C1/SC(=O)N(CC(=O)N2CCc3ccccc3C2)C1=O,18µM*,0%,21µM*,-19,-16%
CC(C)c1ccc(N)c(S(=O)(=O)O)c1,0%,-1%,-4%,6,0%
COc1ccc2c(c1)-c1nc(-n3ncc(C(=O)N(C)C(C)c4ccon4)c3C3CC3)ncc1CC2 (centres undefined),?,.,-20%[9.04 µM],.,.
Cc1ccccc1OCCC(=O)Nc1ccc(N2CCOCC2)cc1N1CCOCC1,0%,3%,-3%,-5,1%
CC(NC(=O)CN(c1cccc(C(F)(F)F)c1)S(=O)(=O)c1ccc(Cl)c([N+](=O)[O-])c1)c1ccccc1 (centres undefined),9.2µM*,23µM*,4.6µM*,-91*,18µM*
O=C(OCc1ccccc1)N1CCC2CC1c1cc(N3CCOCC3)ccc12 (centres undefined),?,-8%,?,19,-3%
SMILES,TDP1 cell noCPT,HT1080-NT tox,DT40 TDP1 CPT,IL1B secr inh,HT1080 IDH1KD tx
Cc1cc(OCC(=O)NCCc2nc3ccccc3[nH]2)cc(C)c1Cl,12µM*,.,12µM*,.,.
COc1ccc(C(=O)c2coc3ccc(O)c(CN4CCCCC4)c23)cc1,?,4%,?,-11,-19%
CC(C)(C)n1nnnc1C(c1cc2cc3c(cc2[nH]c1=O)OCO3)N1CCN(c2ccccc2)CC1 (centres undefined),-18%,5%,-12%,?,-5%
c1ccc(COc2ccccc2CNC23CC4CC(CC(C4)C2)C3)cc1,15µM*,13µM*,18µM*,-95*,16µM*
Cc1ccc(Cl)cc1NC(=O)c1oc2ccc(S(=O)(=O)N3CCC4(CC3)OCCO4)cc2c1C,-15%,.,-24%,.,.
CCc1nc2c(OCC(=O)C(C)(C)C)cccn2c1N(C=O)CC(=O)N(C)C,8%,16%,-19%,6,11%
COc1cccc(-c2nc(=S)c3c(n2Cc2ccco2)CCCC3)c1,?,?,16µM*,0,?
CCN1C(=O)C(=O)N(CC(=O)Nc2ccccc2Oc2ccccc2)C1=O,-13%,-5%,-15%,35,-2%
CC(C)(C)Cc1nnc(NS(=O)(=O)c2ccc([N+](=O)[O-])cc2)s1,-9%,-14%,3%,18,-6%
CN(Cc1ccc(F)cc1)C(=O)C(c1ccccc1)c1ccccc1,?,0%,-27%,?,-5%
Cc1ccc(CCc2nnc(SCC(=O)Nc3ccccc3Cl)n2-c2ccccc2)o1,?,-3%,?,-64*,-6%
OCCN(CCO)c1ccc(/C=C/c2ccnc3ccccc23)cc1,14µM*,.,8.9µM*,.,.
O=C(O)CSc1nc2ccccc2o1,-6%,8%,6%,0,3%
O=C(NC1(C(F)(F)F)NC(=O)N(CC2CCCCC2)C1=O)c1ccco1 (centres undefined),-5%,11%,-11%,28,-2%
CN(CC(=O)Nc1ccccc1Cl)C(=O)c1cc(C2CC2)nn1-c1ccccc1,?,-4%,?,-21,-3%
Cc1ccc(-n2ncc3c(NCc4cccnc4)ncnc32)c(C)c1,5.2µM*,-1%,16µM*,-13,-30%
CCC(C)c1ccc(NC(=S)NCc2cccnc2)cc1 (centres undefined),7.3µM*,23%,?,0,10%
CCCC1OC23CCCCC2C(C#N)(C(=N)O3)C1(C#N)C#N (centres undefined),16µM*,9%,7.3µM*,?,2%
C#CCN(C[C@@H]1[C@@H](OC(=O)NC2CCCC2)[C@@H](OC(=O)NC2CCCC2)Cn2c(=O)ccc(=O)n21)S(=O)(=O)c1ccc(C)cc1,2.3µM*,7.3µM*,2.6µM*,0,8.2µM*
CCCCOc1cccc(C(=O)N(Cc2ccc(C)o2)c2ccccn2)c1,9.2µM*,.,15µM*,.,.
O=S(=O)(c1cccs1)N1CCN(c2nc(-c3cccs3)nc3ccccc23)CC1,20µM*,18%,?,.,2%
